Data published in PubChem BioAssay (NCI).
The panel holds about 79,000 compounds, 15% with a hit somewhere; the sample as a whole holds those more often. Activity calls are given as the source filed them. Cut-off read from the data, not from the text of the source: active = growth inhibition above about 70%; inactive = the rest.

What was measured:
[1] = NCI Yeast Anticancer Drug Screen. Data for the rad52 strain (AID 147);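 note: 0% = growth of vehicle-treated control cultures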; details: S. cerevisiae rad52 mutant growth inhibition, stronger effect = higher value
Outline: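 Vehicle-treated cultures served as the reference for growth inhibition of compound-exposed yeast bearing a DNA repair mutation.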

[2] = NCI Yeast Anticancer Drug Screen. Data for the wt1 strain (AID 149);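 note: 0% = growth of vehicle-treated wt1 cultures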; details: S. cerevisiae wt1 strain (SPY 50644) growth inhibition, stronger effect = higher value
Outline: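 Yeast wt1 strain exposed to compounds; growth inhibition measured relative to vehicle-treated controls.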

[3] = NCI Yeast Anticancer Drug Screen. Data for the rad50EPP+ strain (AID 151);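 note: 0% = growth of vehicle-treated control cultures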; details: S. cerevisiae rad50 mutant strain, stronger effect = higher value
Outline: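 In this screen, rad50EPP+ yeast were exposed to compounds. Growth inhibition was scored against vehicle-treated controls.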

[4] = NCI Yeast Anticancer Drug Screen. Data for the mgt1 strain (AID 153); details: S. cerevisiae mgt1 mutant growth inhibition, stronger effect = higher value
Outline: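 mgt1 strain exposed; growth vs vehicle control recorded as inhibition.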

[5] = NCI Yeast Anticancer Drug Screen. Data for the rad50 strain (AID 155);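 note: 0% = growth of vehicle-only cultures of the same strain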; details: S. cerevisiae rad50 strain growth inhibition, stronger effect = higher value
Outline: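 Yeast carrying a defined DNA repair defect were exposed to test compounds, and growth was compared with vehicle-treated controls to give percent inhibition.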

[6] = NCI Yeast Anticancer Drug Screen. Data for the mec2-1 strain (AID 157); details: S. cerevisiae mec2-1 strain, stronger effect = higher value
Outline: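 Vehicle-treated cultures served as reference for growth inhibition of compound-exposed mec2-1 yeast.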

[7] = NCI Yeast Anticancer Drug Screen. Data for the rad14 strain (AID 159);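 note: 0% = growth of vehicle-treated control cultures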; details: S. cerevisiae rad14 strain growth inhibition, stronger effect = higher value
Outline: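 Yeast cells carrying a defined DNA-repair defect were exposed to compounds, and growth inhibition was calculated relative to vehicle-treated control cultures.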

[8] = NCI Yeast Anticancer Drug Screen. Data for the sgs1 mgt1 strain (AID 161);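 note: 0% = growth of cultures given vehicle only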; details: S. cerevisiae sgs1 mgt1 strain, stronger effect = higher value
Outline: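 Test agents were incubated with a DNA-repair-mutant yeast strain. Growth was then read and compared against vehicle-treated controls.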

[9] = NCI Yeast Anticancer Drug Screen. Data for the CLN2oe strain (AID 163);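 note: 0% = growth of vehicle-only control cultures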; details: S. cerevisiae CLN2oe strain, stronger effect = higher value
Outline: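 Inhibition relative to vehicle-treated yeast is reported. Cells: strain with genetic alteration in cell-cycle control, grown with compound.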

[10] = NCI Yeast Anticancer Drug Screen. Data for the cln2 rad14 strain (AID 165);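 note: 0% = growth equal to vehicle treated cultures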; details: S. cerevisiae cln2 rad14 strain, stronger effect = higher value
Outline: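 Each compound was tested on cln2 rad14 yeast. Inhibition of growth was calculated against vehicle-exposed controls.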

[11] = NCI Yeast Anticancer Drug Screen. Data for the bub3 strain (AID 167); details: S. cerevisiae bub3 mutant strain, stronger effect = higher value
Outline: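 Compounds were applied to a genetically altered yeast strain carrying a cell-cycle control defect. Growth inhibition was scored against vehicle-treated controls.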

[12] = NCI Yeast Anticancer Drug Screen. Data for the wt2 strain (AID 169);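 note: 0% = growth of vehicle-treated yeast cultures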; details: S. cerevisiae wt2 strain growth inhibition, stronger effect = higher value
Outline: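 Inhibition of yeast growth was determined after compound treatment, normalised to controls receiving only vehicle.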

[13] = NCI Yeast Anticancer Drug Screen. Data for the mlh1 strain (AID 171);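 note: 0% = growth of vehicle-treated control cultures of the same strain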; details: S. cerevisiae mlh1 strain growth inhibition, stronger effect = higher value
Outline: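 Vehicle-normalised growth inhibition of a repair- or checkpoint-altered yeast strain following compound treatment.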

[14] = NCI Yeast Anticancer Drug Screen. Data for the sgs1 strain (AID 173);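 note: 0% = growth of vehicle-only control cultures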; details: S. cerevisiae sgs1 mutant, stronger effect = higher value
Outline: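 Screen format: yeast with repair or checkpoint alterations, compound exposure, growth read relative to vehicle.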

[15] = NCI Yeast Anticancer Drug Screen. Data for the mlh1 rad18 strain (AID 175); details: S. cerevisiae mlh1 rad18 strain growth inhibition, stronger effect = higher value
Outline: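 Vehicle-treated cultures served as the reference for growth inhibition in a yeast strain carrying DNA damage repair alterations exposed to each compound.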

[16] = NCI Yeast Anticancer Drug Screen. Data for the rad18 strain (AID 177); details: S. cerevisiae rad18 mutant growth inhibition, stronger effect = higher value
Outline: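 Test articles were incubated with altered yeast defective in DNA damage repair. Results are given as inhibition of growth versus vehicle.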

[17] = at 5.0 µM (retest, dose inferred, filed as 0.5)
[18] = at 50.0 µM (retest, dose inferred, filed as 5.0)

Measured: growth inhibition

COc1cc([C@@H]2c3cc4c(cc3[C@H](OC3OC5COC(C(C)C)OC5C(O)C3O)C3COC(=O)[C@@H]32)OCO4)cc(OC)c1O (stereo partly specified)
active: [1]; at 100.0 µM 78% | [5]; [18] 96% | [5]; at 100.0 µM 82% | [12]; at 100.0 µM 83%
inactive: [1]; at 1.2 µM -10% | [1]; at 3.7 µM -17% | [1]; at 11.0 µM -26% | [1]; at 33.0 µM 35% | [2]; at 1.2 µM -25% | [2]; at 3.7 µM -31% | [2]; at 11.0 µM 12% | [2]; at 33.0 µM -18% | [2]; at 100.0 µM 9% | [3]; at 1.2 µM -15% | [3]; at 3.7 µM -19% | [3]; at 11.0 µM -46% | [3]; at 33.0 µM -41% | [3]; at 100.0 µM -37% | [4]; at 1.2 µM -31% | [4]; at 3.7 µM -8% | [4]; at 11.0 µM -32% | [4]; at 33.0 µM -29% | [4]; at 100.0 µM 22% | [5]; at 1.2 µM -22% | [5]; at 3.7 µM -32% | [5]; [17] 18% | [5]; at 11.0 µM -11% | [5]; at 33.0 µM 42% | [5]; at 50.0 µM 1.85% | [6]; at 1.2 µM 4% | [6]; at 3.7 µM 1% | [6]; [17] 9% | [6]; at 11.0 µM -17% | [6]; at 33.0 µM -5% | [6]; [18] 47% | [6]; at 50.0 µM 22.4% | [6]; at 100.0 µM 34% | [7]; at 1.2 µM -14% | [7]; at 3.7 µM -27% | [7]; at 11.0 µM -11% | [7]; at 33.0 µM -22% | [7]; at 100.0 µM 8% | [8]; [17] -1% | [8]; [18] 32% | [8]; at 50.0 µM 28.6% | [9]; at 1.2 µM -3% | [9]; at 3.7 µM 3% | [9]; at 11.0 µM 3% | [9]; at 33.0 µM -22% | [9]; at 100.0 µM 7% | [10]; [17] 10% | [10]; [18] 9% | [10]; at 50.0 µM 13.6% | [11]; at 1.2 µM -66% | [11]; at 3.7 µM -39% | [11]; [17] 10% | [11]; at 11.0 µM -50% | [11]; at 33.0 µM -63% | [11]; [18] 21% | [11]; at 50.0 µM 8.5% | [11]; at 100.0 µM -2% | [12]; at 1.2 µM -58% | [12]; at 3.7 µM -40% | [12]; at 11.0 µM -45% | [12]; at 33.0 µM -19% | [13]; at 1.2 µM -31% | [13]; at 3.7 µM -8% | [13]; at 11.0 µM -32% | [13]; at 33.0 µM -29% | [13]; at 100.0 µM 22% | [14]; at 1.2 µM -6% | [14]; at 3.7 µM -9% | [14]; at 11.0 µM 1% | [14]; at 33.0 µM -5% | [14]; at 100.0 µM 45% | [15]; [17] 18% | [15]; [18] 44% | [15]; at 50.0 µM -64.6% | [16]; at 1.2 µM 6% | [16]; at 3.7 µM -5% | [16]; at 11.0 µM 2% | [16]; at 33.0 µM -21% | [16]; at 100.0 µM 41%

CC(NCCN(C)C)C1CCC2C3CCc4cc(O)ccc4C3CCC12C (stereo unspecified)
active: [1]; at 33.0 µM 93% | [1]; at 100.0 µM 95% | [2]; at 100.0 µM 97% | [3]; at 33.0 µM 90% | [3]; at 100.0 µM 96% | [4]; at 33.0 µM 75% | [4]; at 100.0 µM 97% | [5]; at 33.0 µM 92% | [5]; at 50.0 µM 81% | [5]; at 100.0 µM 93% | [6]; at 100.0 µM 97% | [7]; at 100.0 µM 98% | [8]; at 50.0 µM 91.2% | [9]; at 100.0 µM 95% | [11]; at 33.0 µM 76% | [11]; at 100.0 µM 94% | [12]; at 33.0 µM 84% | [12]; at 100.0 µM 97% | [13]; at 33.0 µM 78% | [13]; at 100.0 µM 97% | [14]; at 33.0 µM 87% | [14]; at 100.0 µM 96% | [15]; at 50.0 µM 82.4% | [16]; at 33.0 µM 91% | [16]; at 100.0 µM 95%
inactive: [1]; at 1.2 µM 6% | [1]; at 3.7 µM 16% | [1]; at 11.0 µM 57% | [2]; at 1.2 µM -4% | [2]; at 3.7 µM -1% | [2]; at 11.0 µM 7% | [2]; at 33.0 µM 43% | [3]; at 1.2 µM 26% | [3]; at 3.7 µM 41% | [3]; at 11.0 µM 66% | [4]; at 1.2 µM 0% | [4]; at 3.7 µM 1% | [4]; at 11.0 µM 13% | [5]; at 1.2 µM 14% | [5]; at 3.7 µM 19% | [5]; [17] -10% | [5]; at 11.0 µM 57% | [5]; [18] 55% | [6]; at 1.2 µM 2% | [6]; at 3.7 µM 5% | [6]; [17] 2% | [6]; at 11.0 µM 14% | [6]; at 33.0 µM 68% | [6]; [18] 49% | [6]; at 50.0 µM 61.2% | [7]; at 1.2 µM 3% | [7]; at 3.7 µM 4% | [7]; at 11.0 µM 13% | [7]; at 33.0 µM 65% | [8]; [17] 7% | [8]; [18] 47% | [9]; at 1.2 µM 1% | [9]; at 3.7 µM 1% | [9]; at 11.0 µM 11% | [9]; at 33.0 µM 61% | [10]; [17] 35% | [10]; [18] 29% | [10]; at 50.0 µM 41.7% | [11]; at 1.2 µM 6% | [11]; at 3.7 µM 11% | [11]; [17] -4% | [11]; at 11.0 µM 33% | [11]; [18] 44% | [11]; at 50.0 µM 63.1% | [12]; at 1.2 µM -1% | [12]; at 3.7 µM 0% | [12]; at 11.0 µM 15% | [13]; at 1.2 µM 4% | [13]; at 3.7 µM 4% | [13]; at 11.0 µM 26% | [14]; at 1.2 µM 3% | [14]; at 3.7 µM 9% | [14]; at 11.0 µM 42% | [15]; [17] 4% | [15]; [18] 59% | [16]; at 1.2 µM 22% | [16]; at 3.7 µM 20% | [16]; at 11.0 µM 52%
